About 2,000 (36%) of roughly 5,500 compounds were called active. Roughly 18% stayed inconclusive and do not appear here. Cut-off read from the data, not from the text of the source: active = normalized growth mostly below about 0.91 (no sharp cut-off); inconclusive = no clear call, values can overlap the other calls; inactive = mostly above about 0.92. Some of the results follow.
Test: chemical genetic growth profiling, strain panel (AID 1159580);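 note: tested at 20 µM; growth read once vehicle control cultures reached saturation at 30 °C; 1 = growth at the plate median or of vehicle wells; lower values mean less growth of the strain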
Conditions: growth OD

Measured: normalized growth

CCCCC(=O)N(Cc1ccc(-c2ccccc2-c2nn[nH]n2)cc1)[C@H](C(=O)O)C(C)C
inactive: S. cerevisiae deletion strains, locus YJR066W, strain TOR1, stronger effect = lower value 0.959 | S. cerevisiae deletion strains, locus YJR075W, strain HOC1, stronger effect = lower value 1 | S. cerevisiae deletion strains, locus YKL009W, strain mrt4, stronger effect = lower value 0.968 | S. cerevisiae deletion strains, locus YKL068W, stronger effect = lower value 0.964 | S. cerevisiae deletion strains, locus YKL085W, strain MDH1 (second series), stronger effect = lower value 0.959 | S. cerevisiae deletion strains, locus YKL085W, strain MDH1, stronger effect = lower value 0.959 | S. cerevisiae deletion strains, locus YKL160W, strain elf1, stronger effect = lower value 1.01 | S. cerevisiae deletion strains, locus YKL190W, strain CNB1, stronger effect = lower value 0.986 | S. cerevisiae deletion strains, locus YKR001C, strain vps1, stronger effect = lower value 0.987 | S. cerevisiae deletion strains, locus YKR026C, strain gcn3, stronger effect = lower value 0.985 | S. cerevisiae deletion strains, locus YKR091W, strain srl3, stronger effect = lower value 0.981 | S. cerevisiae deletion strains, locus YLL001W, strain dnm1, stronger effect = lower value 0.993 | S. cerevisiae deletion strains, locus YLL026W, stronger effect = lower value 0.998 | S. cerevisiae deletion strains, locus YLL041C, strain sdh2, stronger effect = lower value 1 | S. cerevisiae deletion strains, locus YLR027C, strain aat2, stronger effect = lower value 0.999 | S. cerevisiae deletion strains, locus YLR039C, strain RIC1, stronger effect = lower value 0.963 | S. cerevisiae deletion strains, locus YLR058C, strain SHM2, stronger effect = lower value 1 | S. cerevisiae deletion strains, locus YLR102C, strain apc9, stronger effect = lower value 0.975 | S. cerevisiae deletion strains, locus YLR113W, strain HOG1, stronger effect = lower value 0.987 | S. cerevisiae deletion strains, locus YLR221C, strain rsa3, stronger effect = lower value 0.977 | S. cerevisiae deletion strains, locus YLR258W, strain gsy2, stronger effect = lower value 0.989 | S. cerevisiae deletion strains, locus YLR262C, strain YPT6 (second series), stronger effect = lower value 1 | S. cerevisiae deletion strains, locus YLR262C, strain YPT6, stronger effect = lower value 0.981 | S. cerevisiae deletion strains, locus YLR268W, strain sec22, stronger effect = lower value 0.977 | S. cerevisiae deletion strains, locus YLR320W, strain mms22, stronger effect = lower value 0.993 | S. cerevisiae deletion strains, locus YLR330W, strain CHS5, stronger effect = lower value 0.99 | S. cerevisiae deletion strains, locus YLR342W, strain FKS1 (second series), stronger effect = lower value 1.01 | S. cerevisiae deletion strains, locus YLR342W, strain FKS1, stronger effect = lower value 1.02 | S. cerevisiae deletion strains, locus YLR357W, strain rsc2, stronger effect = lower value 0.976 | S. cerevisiae deletion strains, locus YLR370C, strain arc18, stronger effect = lower value 1 | S. cerevisiae deletion strains, locus YLR371W, strain rom2, stronger effect = lower value 0.977 | S. cerevisiae deletion strains, locus YLR384C, strain iki3, stronger effect = lower value 1.01 | S. cerevisiae deletion strains, locus YLR418C, strain cdc73, stronger effect = lower value 0.989 | S. cerevisiae deletion strains, locus YML016C, strain PPZ1, stronger effect = lower value 0.994 | S. cerevisiae deletion strains, locus YML032C, strain rad52, stronger effect = lower value 0.985 | S. cerevisiae deletion strains, locus YML120C, strain ndi1, stronger effect = lower value 0.981 | S. cerevisiae deletion strains, locus YML124C, strain tub3, stronger effect = lower value 0.985 | S. cerevisiae deletion strains, locus YMR058W, strain fet3, stronger effect = lower value 0.982 | S. cerevisiae deletion strains, locus YMR078C, strain ctf18, stronger effect = lower value 0.995 | S. cerevisiae deletion strains, locus YMR125W, strain sto1, stronger effect = lower value 0.932 | S. cerevisiae deletion strains, locus YMR129W, stronger effect = lower value 0.983 | S. cerevisiae deletion strains, locus YMR205C, strain PFK2, stronger effect = lower value 0.994 | S. cerevisiae deletion strains, locus YMR223W, strain ubp8, stronger effect = lower value 0.994 | S. cerevisiae deletion strains, locus YMR231W, strain pep5, stronger effect = lower value 1 | S. cerevisiae deletion strains, locus YMR263W, strain SAP30, stronger effect = lower value 0.975 | S. cerevisiae deletion strains, locus YMR307W, strain GAS1, stronger effect = lower value 1.04 | S. cerevisiae deletion strains, locus YNL067W, strain RPL9B, stronger effect = lower value 0.985 | S. cerevisiae deletion strains, locus YNL071W, strain lat1, stronger effect = lower value 0.991 | S. cerevisiae deletion strains, locus YNL128W, strain TEP1, stronger effect = lower value 0.969 | S. cerevisiae deletion strains, locus YNL153C, strain GIM3, stronger effect = lower value 0.991 | S. cerevisiae deletion strains, locus YNL183C, strain NPR1, stronger effect = lower value 0.956 | S. cerevisiae deletion strains, locus YNL209W, strain ssb2, stronger effect = lower value 0.989 | S. cerevisiae deletion strains, locus YNL233W, strain BNI4, stronger effect = lower value 0.995 | S. cerevisiae deletion strains, locus YNL248C, strain rpa49, stronger effect = lower value 0.947 | S. cerevisiae deletion strains, locus YNL250W, strain rad50, stronger effect = lower value 0.944 | S. cerevisiae deletion strains, locus YNL271C, strain bni1, stronger effect = lower value 0.98 | S. cerevisiae deletion strains, locus YNL298W, strain CLA4, stronger effect = lower value 0.971 | S. cerevisiae deletion strains, locus YNL307C, strain MCK1, stronger effect = lower value 0.98 | S. cerevisiae deletion strains, locus YNL322C, strain KRE1 (second series), stronger effect = lower value 0.988 | S. cerevisiae deletion strains, locus YNL322C, strain KRE1, stronger effect = lower value 0.981 | S. cerevisiae deletion strains, locus YNR049C, strain mso1, stronger effect = lower value 0.965 | S. cerevisiae deletion strains, locus YNR052C, strain pop2, stronger effect = lower value 0.991 | S. cerevisiae deletion strains, locus YOL006C, strain TOP1, stronger effect = lower value 1.01 | S. cerevisiae deletion strains, locus YOL012C, strain htz1 1.43 | S. cerevisiae deletion strains, locus YOL147C, strain pex11, stronger effect = lower value 0.98 | S. cerevisiae deletion strains, locus YOR001W, strain rrp6, stronger effect = lower value 0.988 | S. cerevisiae deletion strains, locus YOR061W, strain CKA2, stronger effect = lower value 0.985 | S. cerevisiae deletion strains, locus YOR069W, strain VPS5, stronger effect = lower value 0.989 | S. cerevisiae deletion strains, locus YOR070C, strain gyp1, stronger effect = lower value 0.994 | S. cerevisiae deletion strains, locus YOR080W, strain dia2, stronger effect = lower value 0.988 | S. cerevisiae deletion strains, locus YOR083W, strain WHI5, stronger effect = lower value 1.01 | S. cerevisiae deletion strains, locus YOR106W, strain vam3, stronger effect = lower value 0.998 | S. cerevisiae deletion strains, locus YOR136W, strain idh2, stronger effect = lower value 0.991 | S. cerevisiae deletion strains, locus YOR144C, strain elg1, stronger effect = lower value 0.988 | S. cerevisiae deletion strains, locus YOR231W, strain MKK1, stronger effect = lower value 0.963 | S. cerevisiae deletion strains, locus YOR265W, strain rbl2, stronger effect = lower value 0.999 | S. cerevisiae deletion strains, locus YOR270C, strain vph1, stronger effect = lower value 0.997 | S. cerevisiae deletion strains, locus YOR290C, strain snf2, stronger effect = lower value 0.962 | S. cerevisiae deletion strains, locus YOR316C, strain cot1, stronger effect = lower value 0.98 | S. cerevisiae deletion strains, locus YPL051W, strain arl3, stronger effect = lower value 1.01 | S. cerevisiae deletion strains, locus YPL055C, strain LGE1, stronger effect = lower value 0.974 | S. cerevisiae deletion strains, locus YPL078C, strain atp4, stronger effect = lower value 0.989 | S. cerevisiae deletion strains, locus YPL106C, strain sse1, stronger effect = lower value 0.956 | S. cerevisiae deletion strains, locus YPL240C, strain hsp82, stronger effect = lower value 1 | S. cerevisiae deletion strains, locus YPL241C, strain CIN2, stronger effect = lower value 0.991 | S. cerevisiae deletion strains, locus YPL256C, strain CLN2, stronger effect = lower value 0.908 | S. cerevisiae deletion strains, locus YPR119W, strain clb2, stronger effect = lower value 0.991 | S. cerevisiae deletion strains, locus YPR141C, strain kar3, stronger effect = lower value 0.963 | S. cerevisiae deletion strains, locus YPR163C, strain tif3, stronger effect = lower value 0.978 | S. cerevisiae deletion strains, locus YPR167C, strain met16, stronger effect = lower value 0.976 | S. cerevisiae deletion strains, strain wtn01, stronger effect = lower value 0.96 | S. cerevisiae strains, strain wild type, stronger effect = lower value 0.973

Source: PubChem BioAssay AID1159580 (chemical genetic matrix, 2015)
